Test results as given in PubChem BioAssay (Tox21).
Values joined by “and” are separate entries in the source; they are usually repeats but may differ in a detail not shown here. Equal values may be shown once. Inconclusive results are not listed. Entries that show only a call come without a potency. Unmarked numbers belong to inactive results. Active and inactive are the calls of the source. The call rests on the fitted dose curve; in most records, active means well fitted inhibition curve with a large enough effect in the signal ratio in the repeat runs (not every such curve was filed as active); inconclusive means weak or mixed curves, or effect the other way; inactive means no such curve, though single readings can be large or run the other way; the % refers to the signal ratio.

molecular target: Estrogen receptor beta (Homo sapiens) (UniProt Q92731); assay: qHTS assay to identify small molecule antagonists of the estrogen receptor beta (ER-beta) signaling pathway (AID 1259378); conditions: ER-beta-UAS-bla HEK293T, beta-lactamase FRET ratio, 16 h; series mostly up to 92.4 µM
Sequence (Q92731 whole entry, looked up): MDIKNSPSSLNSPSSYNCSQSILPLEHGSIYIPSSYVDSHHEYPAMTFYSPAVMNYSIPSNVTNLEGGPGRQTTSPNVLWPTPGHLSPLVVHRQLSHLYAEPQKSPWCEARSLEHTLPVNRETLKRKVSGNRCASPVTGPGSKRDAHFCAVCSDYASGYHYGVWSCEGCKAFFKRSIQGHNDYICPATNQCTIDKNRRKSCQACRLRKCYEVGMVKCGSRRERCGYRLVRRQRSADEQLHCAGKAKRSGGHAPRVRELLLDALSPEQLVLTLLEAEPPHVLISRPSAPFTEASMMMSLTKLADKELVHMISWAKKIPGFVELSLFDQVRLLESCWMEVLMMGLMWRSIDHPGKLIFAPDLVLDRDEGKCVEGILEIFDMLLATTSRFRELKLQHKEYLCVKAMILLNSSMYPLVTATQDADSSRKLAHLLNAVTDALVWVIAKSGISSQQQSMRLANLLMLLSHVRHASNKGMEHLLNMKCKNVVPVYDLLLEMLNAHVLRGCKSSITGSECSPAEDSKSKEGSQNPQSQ
Text: National Center for Advancing Translational Sciences [NCATS]
NIH Chemical Genomics Center [NCGC]
U.S. Environmental Protection Agency [EPA]
National Institutes of Environmental Health Sciences [NIEHS]
National Toxicology Program [NTP]
U.S. Food and Drug Administration [FDA]
Estrogen receptor (ER), a nuclear hormone receptor, plays an important role in development, metabolic homeostasis and reproduction. Two subtypes of ER, ER-alpha and ER-beta, have similar expression patterns with some uniqueness in both types. Endocrine disrupting chemicals (EDCs) and their interactions with steroid hormone receptors like ER causes disruption of normal endocrine function. To identify the compounds that inhibit ER signaling, an ER-beta-UAS-bla GripTite cell line (Life Technologies, Madison, WI, USA) containing a beta-lactamase reporter gene under the control of an UAS response element was used to screen Tox21 10K compound library.
Tox21 Assay Protocol Summary:
ER-beta-UAS-bla HEK293T cells were dispensed at 2,000 cells/4 uL of assay medium containing 2% charcoal stripped FBS per well into black wall/clear-bottom 1536-well plates using a Multidrop Combi (ThermoFisher Scientific, Waltham, MA) dispenser. After the assay plates were incubated at a 37C and 5% CO2 for 6 hr, 23 nL of compounds dissolved in DMSO, positive controls or DMSO only was transferred to the assay plate by a Pintool station (Kalypsys, San Diego, CA), followed by addition of 1 uL (1nM as final concentration) of 17-beta-estradiol (E2) in assay medium using a BioRAPTR FRD (Flying Reagent Dispenser, Aurora Discovery, San Diego, CA). The plates were incubated at 37C and 5% CO2 for 16 hr. Then 1 uL of LiveBLAzerTM B/G FRET substrate was added using a Flying Reagent Dispenser, the plates were incubated at room temperature for 2 hours, and fluorescence intensity was measured by an Envision plate reader (PerkinElmer, Shelton, CT).
Potency means the concentration at half of the fitted maximal effect.

Row | SMILES | Potency | activity, negative = inhibition
1 | C[n+]1ccn(CCO)c1 | inactive | –
2 | CCN(CC)CCNC(=O)c1ccc(N)cc1 | inactive | –
3 | NCCNCCNCCN | inactive | –
4 | C[Si](C)(C)N[Si](C)(C)C | inactive | –
5 | CC(=O)OC[C@H]1O[C@@](COC(C)=O)(O[C@H]2O[C@H](COC(C)=O)[C@@H](OC(C)=O)[C@H](OC(C)=O)[C@H]2OC(C)=O)[C@@H](OC(C)=O)[C@@H]1OC(C)=O | inactive | –
6 | C=C(C)CC(C)(C)C | inactive | –
7 | CCOC(=O)c1ccc(O)cc1 | inactive | –
8 | O=C1C(N(CO)C(=O)NCO)N(CO)C(=O)N1CO (stereo not given) | inactive | –
9 | O=C(O)Cc1c[nH]c2ccccc12 | inactive | –
10 | CC(C)c1ccc(C(C)C)cc1 | inactive | –
11 | OCCOCCOCCOCCOCCO | inactive | –
12 | CC(CN1c2ccccc2Sc2ccccc21)N(C)C (stereo not given) | 43.3 µM (active) and 29.8 µM (active) | –
13 | CN=C(NC#N)NCCSCc1nc[nH]c1C | inactive | –
14 | CCCCCCCC(=O)O | inactive | –
15 | CC/C=C(\C(=O)N[C@@H]1C(=O)N2C(C(=O)OCOC(=O)C(C)(C)C)=C(COC(N)=O)CS[C@H]12)c1csc(N)n1 | inactive | –
16 | CCCCCNCCCCC | inactive | –
17 | CCCCCCCCCCCC(=O)N(C)CC(=O)O | – | 1.54% [at 8.39 µM]
18 | C=CC(C)(C)C | inactive | –
19 | CC(=O)C(C)C | inactive | –
20 | CCCCCC(C)=O | inactive | –

Row | SMILES | Potency | activity, negative = inhibition
21 | COc1c(Cl)ccc(Cl)c1C(=O)O | inactive | –
22 | CCCCC(=O)O | inactive | –
23 | CCCN(CCC)C(=O)SCC | inactive | –
24 | CC/C(C)=N/O | inactive | –
25 | OCc1ccc(Cl)cc1Cl | inactive | –
26 | CC(=O)CC(=O)N(C)C | inactive | –
27 | Nc1cccc(C(F)(F)F)c1 | inactive | –
28 | O=C(Cl)c1ccc(C(=O)Cl)cc1 | inactive | –
29 | CO[Si](CCCNCCN)(OC)OC | inactive | –
30 | Cc1cccc(C)c1[N+](=O)[O-] | inactive | –
31 | Cc1ccncc1 | inactive | –
32 | C1CCCNCC1 | inactive | –
33 | O=C1CCCCCCCCCCC1 | inactive | –
34 | O=[N+]([O-])c1ccccc1C(F)(F)F | inactive | –
35 | CCCCCCCCC(=O)O | inactive | –
36 | NC(=O)NC(N)=O | inactive | –
37 | CCc1cccc(CC)c1N | inactive | –
38 | OCC(CO)(CO)CO | inactive | –
39 | CC(=O)OCc1ccc2c(c1)OCO2 | inactive | –
40 | COC(=O)OC | inactive | –
